Results on three compounds are retold here after PubChem BioAssay AID2284326 (EPA ToxCast).

Records with an inconclusive call do not appear. Active and inactive are the calls of the source. The calls were made as follows: active = hit-call score of the fitted dose curve at least 0.9, where 1 is the maximum; inconclusive = response in the unintended direction; inactive = score below 0.9.

The experiment concerns TPO (gene 7173). The experiment is described as follows: CCTE_GLTED_hTPO: CCTE's human Thyroperoxidase (hTPO) Inhibition Assay, Great Lakes Toxicology and Ecology Division (GLTED) Lab. On the procedure:
CCTE_GLTED_hTPO is a cell-free, single-readout assay designed to test the inhibitory activity of chemicals toward human thyroperoxidase (TPO) protein. Uninhibited enzyme converts Amplex UltraRed to a fluorescent product. Measurements were taken 0.5 hour after chemical dosing in a 96-well plate. CCTE_GLTED_hTPO is the assay component measured from the CCTE_GLTED_hTPO assay. It is designed to make measurements of enzyme activity, a form of enzyme reporter, as detected with […] by Fluorescence technology.Data from the assay component CCTE_GLTED_hTPO was analyzed at the assay endpoint CCTE_GLTED_hTPO in the positive analysis fitting direction relative to DMSO as the negative control and baseline of activity. Using a type of enzyme reporter (the Amplex UltraRed assay), loss-of-signal activity can be used to understand decreased peroxidase activity in the presence of excess […]. To generalize the intended target to other relatable targets, this assay endpoint is annotated to the 'oxidoreductase' intended target family, where the subfamily is 'peroxidase'.
[…]
For orientation: AC50 means the concentration at which the activity in the assay is half-maximal. As to `O=S(=O)(O)C(F)(F)C(F)(F)C(F)(F)C(F)(F)C(F)(F)C(F)(F)C(F)(F)C(F)(F)F`, the AC50 was 285 µM (active). Consider `O=C(O)C(F)(F)C(F)(F)C(F)(F)C(F)(F)C(F)(F)C(F)(F)C(F)(F)C(F)(F)F`, for which the result was inactive. Regarding `O=C(O)C(F)(OC(F)(F)C(F)(F)C(F)(F)F)C(F)(F)F` (stereo not drawn), the AC50 was 40.2 µM (active).
